Eight molecules from PubChem BioAssay (NCATS) can be followed below.

In experiment [1] the target is Cytochrome P450 1A2 (Homo sapiens) (UniProt P05177). The experiment in a line: p450-cyp1a2 (AID 410). Further: potency means the concentration at half of the fitted maximal effect.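 On activity change, negative = inhibition: -100% = full effect of reference inhibitor.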 The method, boiled down:
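Read-out is luminescence from luciferin produced by CYP1A2 demethylation of Luciferin-ME (100uM, at Km). Detection reagent stopped the 60 min NADPH-dependent reaction; signals were normalized to 57 uM furafylline.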

Experiment [2] in a line: NFAT Signaling Pathway (AID 444; active means well fitted curve in either direction with a large enough effect, not every such curve was filed as active;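 further: carbachol stimulus at about its EC50 of 1 µM final; on the % scale 0 is the no-effect control and ±100 the full control effect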). The note with it: Jurkat NFAT-bla M1, carbachol, beta-lactamase ratio, 5 h; at 17.2 µM (top of the series). The method, boiled down:
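Jurkat cells carrying an NFAT-driven β-lactamase reporter and co-transfected muscarinic M1 receptor were treated with compound plus carbachol (1 uM final, an EC50 level) for 5 h at 37 °C. CCF4 loading followed for 1 h at RT; 460/530 nm ratio gave %activity.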

The nature of experiment [3]: Stat Signaling Pathway (AID 446; active means well fitted curve in either direction with a large enough effect, not every such curve was filed as active;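 further: ME-180 cervical cancer cells given 40 pM IL-6 alongside compound; SIE-controlled beta-lactamase reporter measured as 460/530 nm FRET emission ratio; on the % scale 0 is the no-effect control and ±100 the full control effect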). The essentials: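 Normalization used AC90 stimulation (300 pM IL-6) and AC90 inhibition (125 nM pan-JAK inhibitor at 40 pM IL-6). The underlying signal is SIE-driven beta-lactamase in ME-180 cells after 5 h IL-6 exposure with compound.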
In experiment [4] the target is Glucocorticoid receptor (Homo sapiens) (UniProt P04150). Nature of the experiment: GR-GFP Redistribution (AID 450;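 active means compounds whose dose series gives a full or clear partial fitted curve of increased nuclear translocation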; further: potency means the concentration at half of the fitted maximal effect). The conditions noted are these: U2OS GR-GFP nuclear translocation, laser cytometry, 2 h.
The target is the same in experiment [5]. The experiment in a line: GR-EFC Redistribution (AID 451). Further: potency means the concentration at half of the fitted maximal effect. The conditions noted are these: CHO-K1 GR-EFC translocation, beta-gal luminescence, 2 h. The essentials: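 CHO-K1 cells stably expressing nuclear-localized β-gal enzyme acceptor and GR fused C-terminally to the enzyme donor fragment; ligand-driven nuclear translocation restores β-gal by complementation. Compounds titrated up to 46 uM final, 2 h at 37 °C; luminescence read.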

Experiment [6] deals with Mitogen-activated protein kinase 10 (Mus musculus) (UniProt Q61831). The experiment in a line: JNK3 AlphaScreen Assay (AID 530; active means well fitted curve in either direction with a large enough effect, not every such curve was filed as active;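 further: kinase came from lysate of stimulated human HepG2 cells; signal reports phosphorylation of biotinylated GST-cJun 1-79 at Ser73 with 10 µM ATP; on the % scale 0 is the no-effect control and ±100 the full control effect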). The essentials: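 Biotinylated GST-cJun(1-79) served as substrate for JNK3 in HepG2 lysates stimulated with IL-1beta and TNF-alpha. ATP was 10 uM final, pH 7.6. Ser73 phosphorylation was quantified by AlphaScreen (680 nm excitation).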
Experiment [7] in a line: Cell Viability - BJ (AID 421).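 Further: potency means the concentration at half of the fitted maximal effect; cells exposed to compound for 40 hours at 37 °C before readout.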 The note with it: BJ fibroblast viability, qHTS. The essentials:
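Normal human BJ foreskin fibroblasts, 1500/well in complete medium, treated 40 hr at 37 °C. Cellular ATP by CellTiter-Glo luminescence; normalized to DMSO and 100 uM tamoxifen, AC50 from Hill fit.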
(Quantitative high-throughput screening tests each substance at several concentrations.)

Experiment [8] can be described thus: Cell Viability - Jurkat (AID 426;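 active means dose-dependent loss of cell ATP signal giving a full or clear fitted curve, ranked by lower potency value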; further: potency means the concentration at half of the fitted maximal effect). The note with it: qHTS. The essentials: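 Cytotoxicity was scored as loss of cellular ATP, measured by luciferase-based luminescence, in Jurkat clone E6-1 cells after 40 h compound treatment; tamoxifen and doxorubicin served as positive controls.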
Experiment [9] is described as follows: Cell Viability - Hek293 (AID 427;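 active means compounds whose dose-response curve shows a full or clear partial loss of cell viability, called from curve shape rather than a numeric limit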;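 further: potency means the concentration at half of the fitted maximal effect; cells exposed to compound for 40 hours at 37 °C before reading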). The note with it: qHTS. The essentials:
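HEK293 cells in complete medium were exposed to compound for 40 hr at 37 °C, then cellular ATP was read by CellTiter-Glo luminescence. Data were normalized to DMSO (basal) and 100 uM tamoxifen (100% inhibition), and AC50 came from Hill fits.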

Experiment [10] is described as follows: Cell Viability - HepG2 (AID 433). Further: potency means the concentration at half of the fitted maximal effect. The conditions noted are these: qHTS. The method, boiled down:
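Read-out is luciferase-based quantitation of cellular ATP as a measure of viable HepG2 cells after 40 h treatment at 37 °C. Signal decrease is scaled between DMSO-only and 100 uM tamoxifen controls, with AC50 fitted by the Hill equation.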

Experiment [11] in a line: Cell Viability - MRC5 (AID 434).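 Further: potency means the concentration at half of the fitted maximal effect; potency reflects cytotoxicity seen as loss of intracellular ATP.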 The note with it: MRC5 lung fibroblast viability, qHTS. The essentials:
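Decrease in intracellular ATP, quantified by luciferase light output, reflects compound toxicity toward MRC5 cells exposed for 40 hr in complete culture medium. Concentration-response curves, scaled between DMSO and 100 uM tamoxifen, gave AC50 values.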

A short description of experiment [12]: Cell Viability - SK-N-SH (AID 435).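 Further: potency means the concentration at half of the fitted maximal effect; compound exposure lasted 40 h at 37 °C.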 The note with it: SK-N-SH neuroblastoma cell viability qHTS. The method, boiled down: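 Luminescent ATP signal served as the viability read-out after 40 hours of compound treatment of human neuroblastoma SK-N-SH cells. Concentration-response data, scaled between DMSO and 100 uM tamoxifen, gave AC50 values by standard Hill modeling.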

Experiment [13] can be described thus: Cell Viability - N2a (AID 540; active means well fitted curve in the direction sought with a large enough effect; an effect the other way counts as inactive or inconclusive; further: nearly all actives have a fitted effect of over 45% in size; further: potency means the concentration at half of the fitted maximal effect;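 on activity change, negative = cytotoxicity: plate controls were DMSO alone for no effect and tamoxifen control for full effect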). The note with it: N2a mouse neuroblastoma cell viability; activity change, negative = cytotoxicity: at 92.2 µM (top of the series). The essentials:
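In this qHTS cytotoxicity screen, ATP-dependent luciferase luminescence reports viable N2a cells after a 40 hr compound exposure in complete culture medium. Potencies are AC50 values from standard Hill equation fits.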

The nature of experiment [14]: Cell Viability - NIH 3T3 (AID 541; active means well fitted curve in the direction sought with a large enough effect; an effect the other way counts as inactive or inconclusive; further: nearly all actives have a fitted effect of over 25% in size; further: potency means the concentration at half of the fitted maximal effect;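 on activity change, negative = cytotoxicity: plate controls were DMSO alone for no effect and tamoxifen positive control for full effect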). The conditions noted are these: NIH 3T3 cell viability, qHTS; activity change, negative = cytotoxicity: at 92.2 µM (top of the series). The method, boiled down: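 In this cytotoxicity screen, acute toxicity is scored as an ATP drop measured by CellTiter-Glo in NIH 3T3 fibroblasts following a 40 hr, 37 °C incubation with compound.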

Experiment [15] in a line: Cell Viability - H-4-II-E (AID 543; active means well fitted curve in the direction sought with a large enough effect; an effect the other way counts as inactive or inconclusive; further: nearly all actives have a fitted effect of over 35% in size; further: potency means the concentration at half of the fitted maximal effect). The essentials:
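AC50 from Hill-modelled qHTS concentration-response curves. H-4-II-E rat hepatoma cells in complete medium, 40 hr exposure at 37 °C, viability by CellTiter-Glo ATP luminescence.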

Experiment [16] in a line: Cell Viability - SH-SY5Y (AID 544; active means well fitted curve in the direction sought with a large enough effect; an effect the other way counts as inactive or inconclusive; further: nearly all actives have a fitted effect of over 55% in size; further: potency means the concentration at half of the fitted maximal effect;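 on viability change, negative = cytotoxic: 0% = DMSO alone and -100% = 100 µM tamoxifen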). The note with it: SH-SY5Y neuroblastoma cell viability; viability change, negative = cytotoxic: at 92.2 µM (top of the series). The essentials:
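Quantitative HTS in SH-SY5Y neuroblastoma cells, 40 hr treatment at 37 °C, ATP content by luciferase luminescence; AC50 from Hill fits.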

Experiment [17] can be described thus: Cell Viability - Renal Proximal Tubule (AID 545; active means well fitted curve in the direction sought with a large enough effect; an effect the other way counts as inactive or inconclusive; further: nearly all actives have a fitted effect of over 40% in size; further: potency means the concentration at half of the fitted maximal effect;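 on activity change, negative = cytotoxicity: 0% = DMSO only and -100% = 100 µM tamoxifen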). The note with it: renal proximal tubule cells viability, primary cells of rat origin; activity change, negative = cytotoxicity: at 91.7 µM (top of the series). The essentials:
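Luminescent ATP signal (CellTiter-Glo) served as the viability read-out after 40 hr compound exposure of freshly isolated rat proximal tubule cells at 37 °C. Concentration-dependent ATP loss was fitted with the Hill equation to give AC50.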

Experiment [18] in a line: Cell Viability - Mesenchymal (AID 546; active means well fitted curve in the direction sought with a large enough effect; an effect the other way counts as inactive or inconclusive;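 further: cells exposed to compound for 40 hours before reading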; further: potency means the concentration at half of the fitted maximal effect;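 on activity change, negative = cytotoxicity: 0% = DMSO only and -100% = 100 µM tamoxifen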). The note with it: mesenchymal cells viability, qHTS; activity change, negative = cytotoxicity: at 91.7 µM (top of the series). The essentials:
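In this qHTS cytotoxicity format, glomerulus-derived human mesenchymal kidney cells received compound for 40 hr, then luciferase-based ATP quantitation. Concentration-response data were fitted with the Hill equation.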

Experiment [19] is described as follows: Cell Viability - HUV-EC-C (AID 542; active means well fitted curve in the direction sought with a large enough effect; an effect the other way counts as inactive or inconclusive; further: on the % scale 0 is the no-effect control and ±100 the full control effect; nearly all actives have a fitted effect of over 35% in size). The method, boiled down:
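Concentration-dependent ATP loss in HUV-EC-C cells is the measure. Exposure lasts 40 hr at 37 °C; luminescence follows CellTiter-Glo addition, and Hill fits give AC50.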

SMILES strings stand for the structures. Several values for one entry are separate records, joined by “and”; a condition that tells them apart may be missing. Identical values can stand only once. A number with no mark means an inactive call. Results filed as inconclusive are left out. Activity calls are given as the source filed them. Unless noted, the call rests on the fitted dose curve.

Chain of Glucocorticoid receptor (Homo sapiens) (P04150 whole entry, looked up, the tested form may be a part): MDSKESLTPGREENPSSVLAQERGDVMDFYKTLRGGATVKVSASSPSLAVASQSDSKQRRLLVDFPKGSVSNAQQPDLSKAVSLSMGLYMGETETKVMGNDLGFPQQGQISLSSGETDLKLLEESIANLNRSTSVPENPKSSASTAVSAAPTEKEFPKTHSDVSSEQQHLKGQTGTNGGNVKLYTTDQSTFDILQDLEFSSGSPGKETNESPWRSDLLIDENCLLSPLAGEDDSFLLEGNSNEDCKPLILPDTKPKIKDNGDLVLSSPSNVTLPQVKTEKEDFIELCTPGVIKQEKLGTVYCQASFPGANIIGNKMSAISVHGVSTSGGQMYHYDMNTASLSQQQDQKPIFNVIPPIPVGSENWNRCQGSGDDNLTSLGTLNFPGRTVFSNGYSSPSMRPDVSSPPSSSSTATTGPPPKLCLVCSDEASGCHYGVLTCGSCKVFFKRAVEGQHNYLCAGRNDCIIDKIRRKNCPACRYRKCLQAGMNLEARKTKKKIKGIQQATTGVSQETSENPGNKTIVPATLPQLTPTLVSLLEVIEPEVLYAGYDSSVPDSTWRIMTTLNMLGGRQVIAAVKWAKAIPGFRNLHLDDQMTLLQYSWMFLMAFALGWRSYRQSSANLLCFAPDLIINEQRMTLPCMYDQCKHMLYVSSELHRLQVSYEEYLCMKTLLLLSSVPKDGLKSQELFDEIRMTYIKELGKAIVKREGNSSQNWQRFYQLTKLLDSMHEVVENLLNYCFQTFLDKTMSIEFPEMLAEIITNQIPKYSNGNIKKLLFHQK
Chain of Cytochrome P450 1A2 (Homo sapiens) (P05177 whole entry, looked up): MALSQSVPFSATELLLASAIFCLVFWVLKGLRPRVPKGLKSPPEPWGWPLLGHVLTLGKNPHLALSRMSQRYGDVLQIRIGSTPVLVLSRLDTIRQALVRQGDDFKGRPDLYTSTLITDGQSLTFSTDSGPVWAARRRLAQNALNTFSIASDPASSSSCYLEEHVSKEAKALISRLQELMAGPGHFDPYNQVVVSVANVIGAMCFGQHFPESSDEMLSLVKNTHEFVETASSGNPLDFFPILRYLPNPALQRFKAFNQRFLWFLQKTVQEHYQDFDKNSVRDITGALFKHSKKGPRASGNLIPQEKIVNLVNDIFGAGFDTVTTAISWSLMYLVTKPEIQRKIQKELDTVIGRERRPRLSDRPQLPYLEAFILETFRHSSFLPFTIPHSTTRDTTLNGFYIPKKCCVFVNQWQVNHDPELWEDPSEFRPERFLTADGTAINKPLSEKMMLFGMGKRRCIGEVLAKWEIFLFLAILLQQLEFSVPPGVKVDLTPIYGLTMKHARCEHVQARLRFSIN

As to `CCOC(=O)NNc1nncc2ccccc12`, the Potency is 5.01 µM (active) in experiment [1], more than 20.6 µM in experiment [4] and more than 20.6 µM in experiment [5]. Besides, the activity change, negative = inhibition in experiment [2] is 1.79%. Besides, the call in experiment [3] and in [6] was inactive.

Consider `CCCCCCCCCCCCCCCC[n+]1ccccc1`, for which the Potency was 55.8 µM (active) in [7]; 19.2 µM (active) in experiment [8]; 54.4 µM (active) in [9]; 32.8 µM (active) in experiment [10]; 29.8 µM (active) in experiment [11]; 28.7 µM (active) in experiment [12]. The Potency in experiment [13] is 0.398 µM (active); in [14], 25.1 µM (active); in experiment [15], 3.98 µM (active); in experiment [16] it was 25.1 µM (active); in [17], 31.6 µM (active); in experiment [18] it was 31.6 µM (active). Also, the outcome in experiment [6] was inactive.

For the molecule `O=C(CCCCC(=O)Nc1c(I)cc(I)c(C(=O)O)c1I)Nc1c(I)cc(I)c(C(=O)O)c1I`, the Potency result in [1] is “inactive”. Further, the activity change, negative = inhibition in experiment [2] is 0.68%. In addition, the result in experiment [3] and in experiment [6] was inactive. Also, the Potency in experiment [4] and in [5] was more than 20.6 µM each time.

`COc1cc(C=O)ccc1O`: the Potency in experiment [7], in [8], in [9], in experiment [10], in experiment [11] and in experiment [12] was more than 92 µM in each case. Also, in experiment [6], the result was inactive. Moreover, the Potency entry in [13], in experiment [19], in experiment [15], in experiment [16], in experiment [17] and in experiment [18] was “inactive” in each case. In addition, the activity change, negative = cytotoxicity in experiment [14] was -22.1%.

Take `Oc1ccccc1`: the Potency in experiment [7], in [8], in experiment [9], in experiment [10], in experiment [11] and in experiment [12] was more than 92 µM throughout. Moreover, the outcome in [6] was inactive. Also, the Potency result in experiment [13], in [19], in experiment [15], in experiment [16], in [17] and in [18] was “inactive” throughout. The activity change, negative = cytotoxicity in experiment [14] is -17.5%.

As to `C1=CC2C3C=CC(C3)C2C1` (stereo unspecified), the Potency in experiment [7], in [8], in [9], in experiment [10], in [11] and in experiment [12] was more than 92 µM in each case. For the same molecule, the molecule was called inactive in [6]. Further, the Potency result in experiment [13], in [19], in [15], in experiment [16], in [17] and in experiment [18] was “inactive” throughout.

With `Cn1cnc2c(NCc3ccccc3)nc(NCCO)nc21`, the Potency is 7.94 µM (active) and 5.01 µM (active) in experiment [1]; more than 46 µM in experiment [4]; more than 46 µM in experiment [5]. Moreover, the molecule was classed as inactive in experiment [3].

Turning to `CCN(CC)CCOc1ccc(/C(=C(\Cl)c2ccccc2)c2ccccc2)cc1`, the Potency in experiment [1] is 12.6 µM (active); in [4], more than 20.6 µM; in experiment [5], more than 20.6 µM. Also, the activity change, negative = inhibition in experiment [2] was -12.4%. Moreover, the outcome in [3] and in [6] was inactive.
